The text below walks through data of ChEMBL document CHEMBL1961873, “Compounds: GSK PKIS; Assays: Nanosyn kinase panel” (2012).

As usually defined, the inhibition is the drop in the measured response relative to a control, in per cent.
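Note: mean percent inhibition of the kinase bound to its cyclin partner.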

This test deals with Cyclin-dependent kinase 6 (Homo sapiens) (UniProt Q00534). Conditions: at 1 µM.
Sequence of Cyclin-dependent kinase 6 (Homo sapiens) (Q00534 whole entry): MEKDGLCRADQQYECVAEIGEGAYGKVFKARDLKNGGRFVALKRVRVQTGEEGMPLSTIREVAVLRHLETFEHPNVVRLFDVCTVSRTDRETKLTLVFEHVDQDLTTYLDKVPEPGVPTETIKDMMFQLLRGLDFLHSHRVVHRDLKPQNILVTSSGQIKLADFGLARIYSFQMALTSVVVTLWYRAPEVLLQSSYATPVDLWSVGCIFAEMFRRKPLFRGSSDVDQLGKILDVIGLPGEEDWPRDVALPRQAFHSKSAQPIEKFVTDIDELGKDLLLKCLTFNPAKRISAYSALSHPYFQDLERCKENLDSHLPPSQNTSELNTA
Consider `Nc1ccc(C#Cc2cncnc2Nc2ccc(OCc3cccc(F)c3)c(Cl)c2)cc1`, for which the inhibition stood at 0.37%.

For `ON=C1CCc2cc(-c3nc(C4CCNCC4)[nH]c3-c3ccncc3)ccc21`, the inhibition was -0.84%.

As for `CS(=O)(=O)CCNCc1nc(-c2ccc3ncnc(Nc4ccc(OCc5cccc(C(F)(F)F)c5)cc4)c3c2)cs1`, the inhibition is 3.31%.

Consider `Cc1ccc2c(-c3ccnc(Nc4ccc5c(c4)OCCO5)n3)c(-c3ccc(C(F)(F)F)cc3)nn2n1`, for which the inhibition was -1.75%.

Consider `CN(C)C(=O)O[C@H]1CN[C@H](C#Cc2cc3ncnc(Nc4ccc(OCc5cccc(F)c5)c(Cl)c4)c3s2)C1`, for which the inhibition was determined as 4.47%.

Consider `COc1cc(/C=N/Nc2ncnc3c2cnn3C(C)C)ccc1O`, for which the inhibition was found to be 9.96%.

Regarding `Cc1cc(Cl)cc2c1NC(=O)C2=NNc1ccc(S(N)(=O)=O)cc1`, the inhibition was found to be 3.46%.

As to `Nc1nccc(-c2c(-c3ccc(F)cc3)nn3cc(C(F)(F)F)ccc23)n1`, the inhibition was -0.06%.

With `COC(=O)c1cncc(/C=C/c2c(C)cc(O)cc2C)c1`, the inhibition was 4.14%.

Turning to `Cc1nc(-c2ccccc2)n2nc(NCCCN3CCOCC3)ncc12`, the inhibition is 52.7%.

Consider `Cc1ccc2c(c1)/C(=N/Nc1ccc(S(N)(=O)=O)cc1)C(=O)N2`, for which the inhibition came out at 36.9%.

Consider `CCCN1CCCC(c2ccc(Nc3nc(Nc4cc(F)ccc4C(N)=O)c4cc[nH]c4n3)c(OC)c2)C1` (stereo not drawn), for which the inhibition stood at 8.41%.

Take `CN(c1ccc(NC(=O)Nc2ccc(OC(F)(F)F)cc2)cc1)c1ccnc(Nc2cccc(S(N)(=O)=O)c2)n1`: the inhibition came out at 27.4%.

With `O=C1Nc2ccccc2/C1=C/Nc1ccc2[nH]c(=O)[nH]c2c1`, the inhibition stood at 59%.

As to `FC(F)(F)c1ccc(-c2nn3ncccc3c2-c2ccnc(Nc3ccc4c(c3)OCCO4)n2)cc1`, the inhibition amounted to 3.58%.

Take `N#Cc1c(NC(=O)c2ccccc2F)sc2c1CCCC2`: the inhibition was -2.09%.

Take `Cc1ccc(Nc2ccnc(Nc3cccc(C(N)=O)c3)n2)cc1O`: the inhibition is -0.13%.

Consider `Cc1ccc(C(=O)NC2CC2)cc1-c1ccc2[nH]ncc2c1`, for which the inhibition was -2.84%.

For `COc1cc(Nc2nccc(-c3cnn4ncccc34)n2)cc(OC)c1`, the inhibition was found to be 76.1%.

For the compound `NS(=O)(=O)c1cccc(-c2cc3ccncc3cc2OCc2ccccc2)c1`, the inhibition came out at 10.9%.

Regarding `CC(C)c1ccc(Nc2nccc(-c3cnn4ncccc34)n2)cc1`, the inhibition turned out to be 19.4%.

With `CCOc1nccc2c1nc(-c1nonc1N)n2CC`, the inhibition worked out at 1.84%.

With `c1ccc(Cc2nc3ccc(Nc4ncnc5ccccc45)cc3[nH]2)cc1`, the inhibition stood at 8.79%.

Take `Cc1ccc(O)cc1Nc1ccnc2ccc(S(C)(=O)=O)cc12`: the inhibition is 3.72%.

For the compound `Cc1ccc(NC(=O)CC2CC2)cc1-c1ccc(C(=O)NCC2CC2)cc1`, the inhibition is 1.87%.

Regarding `O=S(=O)(CCOCc1ccc(-c2ccc3ncnc(Nc4ccc(OCc5cccc(F)c5)c(Cl)c4)c3c2)o1)c1ccccc1`, the inhibition came to 3.76%.

`CCn1c(-c2nonc2N)nc2c(C#CC(C)(C)O)nc(OCCNC)cc21`: the inhibition was -2.07%.

Regarding `COc1cc2ncn(-c3cc(OCc4ccccc4S(C)(=O)=O)c(C#N)s3)c2cc1OC`, the inhibition worked out at 3.82%.

For the compound `Nc1nccc(C#Cc2cncnc2Nc2ccc(OCc3cccc(F)c3)c(Cl)c2)n1`, the inhibition amounted to 2.5%.

On to `CCn1c(-c2nonc2N)nc2ccc(F)cc21`, for which the inhibition stood at 2.18%.

Take `NS(=O)(=O)c1ccc(NC=C2C(=O)Nc3ccc4ncsc4c32)cc1`: the inhibition is 77.7%.

With `COC(=O)c1ccc2c(c1)C(=Cc1cc(Br)c(O)c(Br)c1)C(=O)N2`, the inhibition is -4.12%.

In the case of `Cc1cc(-c2ccccn2)cc(C)c1/C=C/c1cncc(-c2nn[nH]n2)c1`, the inhibition came out at 5.55%.
